AddAB inh – growth inhibition of E. coli expressing H. pylori AddAB, primary screen, AddAB inhibitor project, absorbance; hit rate 0.29% among 330,000; AID 435030, 2010; inhibition, % at 11.9 µM; in the data active = inhibition above about 12%;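 note: 0% = vehicle wells of infected cells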
E coli growth-1 – E. coli V3065 growth inhibition, primary screen, counter-screen for AddAB inhibitor project, absorbance, OD600. 18 h. inhibition, % at 11.9 µM. hit rate 0.27% among 330,000. AID 449728, 2010;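 active = inhibition above the campaign's mean inhibition across all tested compounds plus 3 SD, cut at about 9.9% in these data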;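 note: uninfected addAB+ strain grown without phage in ampicillin broth; 0% = DMSO wells and 100% = ciprofloxacin 0.95 µg/ml wells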
E coli growth-2 – E. coli growth inhibition, primary screen, OD600; AID 1053175, 2014; Escherichia coli growth, 23 h; active compounds read low; OD600 absorbance (concentration not given with the values); hit rate 0.21% among 330,000;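 active = OD600 absorbance below the run mean of sample wells minus 3.6 SD, in any replicate, cut at about 0.56 in these data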
Tat transport – E. coli Tat export inhibitors, primary screen, MC4100, TorA-mCherry reporter, fluorescence, single point. inhibition, % at 10 µM. hit rate 0.036% among 340,000. AID 488895, 2010;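 active = mean replicate inhibition at least 50% and at least half of replicates individually reaching 50%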;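 note: exported cargo escapes ClpAP degradation while cytoplasmic cargo is degraded and loses fluorescence; 0% = median of neutral control wells and 100% = median of NaSCN control wells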
phage Ecoli inh – growth loss of phage-infected E. coli, primary screen, RecBCD inhibitor project, absorbance, with phage, HTS. inhibition, % at 11.9 µM. AID 651602, 2012. hit rate 0.26% among 360,000; in the data active = inhibition above about 11%
RecBCD conf – growth loss of phage-infected RecBCD+ E. coli, confirmation, RecBCD inhibitor project, absorbance, E. coli V66, T4 gene 2 phage; shares compounds with phage Ecoli inh; E. coli V66 + T4 2- phage, growth OD; inhibition, % at 11.9 µM; hit rate 45% among 890;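 active = mean inhibition over triplicates exceeding the hit threshold derived in the original primary screen, cut at about 11% in these data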
Ecoli viability – E. coli viability inhibition, counter-screen for RecBCD inhibitor project, absorbance, high throughput; shares compounds with phage Ecoli inh; absorbance (OD) growth; inhibition, % at 11.9 µM; hit rate 29% among 890; in the data active = inhibition above about 20%;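 note: E. coli strain V66 grown with compound alone and no phage infection; 0% = bacteria with DMSO vehicle only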
AddAB counter – growth loss of phage-infected AddAB-carrying E. coli, confirmation, counter-screen for RecBCD inhibitor project, absorbance, E. coli V3065, T4 phage; hit rate 45% among 890; AID 651984, 2013; inhibition, % at 11.9 µM; E. coli expressing H. pylori AddAB + T4 phage, OD growth; gene 2 mutant T4, recBCD-deleted host; shares compounds with phage Ecoli inh;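 active = mean inhibition above the solvent-only control wells' mean plus 3 SD, cut at about 22% in these data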;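 note: higher means less bacterial growth from phage killing when AddAB is blocked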
Numbers without * were called inactive; / = no result given; ! = a repeat was not active. This is a sample that favours compounds with a hit; in the whole collection about 0.5% have one here.

SMILES	AddAB inh	E coli growth-1	E coli growth-2	Tat transport	phage Ecoli inh	RecBCD conf	Ecoli viability	AddAB counter
O=S(=O)(Nc1cc(Sc2ncn[nH]2)c(O)c2ccccc12)c1ccccc1	/	/	0.606	-5.3	11.4*	1.9	1.1	0.5
COC(=O)C1=C(C)N(Cc2ccccc2C(F)(F)F)C(=NCc2ccccc2)NC1c1ccc(C(F)(F)F)cc1 (stereo not drawn)	/	/	/	/	13.3*	1.3	1.5	7.9
CC(C)C[C@H](NC(=O)N1CCCCCC1)C(=O)O	1.2	-1.0	0.667	-6.1	55.5*	1.3	0.5	-1.7
Cc1cc(=O)[nH]c(N=N/C(=N/Nc2ccc(O)cc2)c2ccccc2)n1	6.1	8.1	/	-1.0	20.6*	18.7*	17.4	78.5*
COc1ccc(S(=O)(=O)N(Cc2ccc(OC)c(OC)c2)Cc2ccco2)cc1	1.9	0.6	0.768	-1.3	2.8	/	/	/
O=C(NCc1ccco1)c1ccc(Cn2cc([N+](=O)[O-])cn2)o1	0.4	-1.2	0.685	-10.7	3.9	/	/	/
CC(C)(C)c1nnc(N/N=C/c2cc(Br)ccc2O)n(N)c1=O	12.0	3.5	/	-19.8	11.6*	6.4	10.4	27.7*
Cc1ccc2nc(-c3ccccc3O)c(Nc3ccc4c(c3)OCCO4)n2c1	1.6	1.9	0.699	14.4	4.5	/	/	/
CCN1CCN(C(=O)C2=CC(c3ccc(C)cc3)=NS(=O)(=O)N2C)CC1	-0.3	-0.1	0.754	6.3	12.1*	-3.4	-2.0	-2.8
Cc1ccc(C(=O)N/N=C/c2ccc(-c3ccccc3[N+](=O)[O-])o2)cn1	0.7	-0.9	/	-3.5	1.4	/	/	/
CCOc1ccc(OCCCC(=O)ON=C(N)c2ccccc2Cl)cc1	1.1	-2.6	0.638	2.6	11.0*	-0.1	-0.1	4.4
COc1cccc(/C=N/NC(=O)c2cc(-c3cccn3C)n[nH]2)c1O	3.8	4.4	/	-5.6	11.6*	5.6	8.7	19.9
CC(=NNC(=S)Nc1ccccc1)c1ccccn1	/	/	/	/	15.6*	6.6	9.1	7.2
Oc1ccc(-c2nc3ccccc3nc2-c2ccccc2)cc1	0.5	0.3	0.701	-1.0	32.6*	-1.3	-1.3	-0.5
CNC[C@@H](CC1CCCCC1)NC[C@H](CC(C)C)NCCc1cccc(C(F)(F)F)c1	-0.2	-1.7	/	5.5	3.8	/	/	/
O=[N+]([O-])c1cc(Cl)c(O)c2ncccc12	/	/	0.0675*	-1.2	44.0*	52.6*	55.2*	46.5*
O=C1c2cc(Cl)ccc2-c2c(O)cc(Cl)cc21	/	/	0.568	1.9	12.6*	9.8	11.6	6.3
Cc1n[nH]c(C)c1CCC(=O)NN=Cc1c[nH]c2ccccc12	/	/	0.696	/	/	/	/	/
CCOC(=O)N1CCN(C(=O)c2cc3c(s2)-c2ccccc2OC3)CC1	0.2	1.6	0.7	3.5	3.6	/	/	/
COc1cc(/C=N/NC(=O)c2ccncc2)ccc1O	-1.8	-3.2	/	-8.8	100.3*!	-1.8	-1.2	-0.6
Fc1ccc(NC(=S)NCc2ccccc2)cc1	2.0	0.7	0.648	13.7	3.1	/	/	/
C(=N\Nc1nncc2ccccc12)/c1ccccn1	9.0	10.2*	/	-7.0	19.3*	20.4*	27.1*	23.7*
O=C(COc1ccccc1Cl)Nc1nnc(S(=O)(=O)N2CCCC2)s1	1.4	1.4	0.772	2.8	36.2*	-2.1	-2.2	-1.3
Cc1ccc(C=NNC(=O)c2cccc(S(=O)(=O)Nc3ccccc3Cl)c2)s1	/	/	0.623	/	/	/	/	/
Cc1c(C=NNC(=O)c2c[nH]c3ccccc23)cnn1C	/	/	0.675	/	/	/	/	/
SMILES	AddAB inh	E coli growth-1	E coli growth-2	Tat transport	phage Ecoli inh	RecBCD conf	Ecoli viability	AddAB counter
CC(=O)NCCCc1nc2ccccc2n1Cc1ccccc1F	2.9	0.7	0.649	1.0	22.4*	-1.7	-0.9	-1.2
O=C1c2ccccc2NC(c2ccc(-c3ccc(F)cc3)o2)N1O (stereo not drawn)	6.9	6.2	/	-4.7	2.1	/	/	/
Fc1ccc(NC(=S)NC2CCN(Cc3ccccc3)CC2)cc1	1.6	2.7	0.671	-2.6	5.5	/	/	/
O=C(NN=Cc1sc2ccccc2c1O)c1ccccc1	/	/	0.619	/	/	/	/	/
CCC(=O)Nc1cccc(C2=NOC3(C2)CC(C(N)=O)N(C(=O)CC(c2ccccc2)c2ccccc2)C3)c1 (stereo not drawn)	/	/	0.707	/	/	/	/	/
O=C(Nc1ccc(F)cc1)Nc1cc(OCC(F)(F)F)cc(OCC(F)(F)F)c1	3.7	2.6	0.676	-6.2	11.5*	1.6	2.9	5.8
C/C(=N/NC(=O)c1cc2ccccc2cc1O)C1C(=O)c2ccccc2C1=O	9.4	9.2	/	7.1	11.2*	5.4	6.7	2.9
Cc1ccc(/C=C/C(=O)c2cc(Br)ccc2OC(=O)c2ccco2)cc1	0.7	1.6	0.718	20.9	2.2	/	/	/
O=C(O)c1c[nH]c2c([N+](=O)[O-])cccc2c1=O	/	/	0.534	-20.6	11.1*	7.0	7.0	18.6
COc1ccc(S(=O)(=O)N(CCC(N)=O)Cc2ccco2)cc1OC	0.7	-0.7	0.64	18.8	98.1*	-2.0	-2.1	-4.0
O=C(N/N=C\c1ccc([N+](=O)[O-])o1)c1cncc(Br)c1	8.6	4.7	/	-18.6	3.4	/	/	/
COc1c(OC)c(O)c2c(=O)c(O)c(-c3ccccc3)oc2c1OC	6.7	0.8	0.652	2.5	4.9	/	/	/
NCCCCCC(=O)NN=Cc1coc2ccccc2c1=O	/	/	0.674	/	/	/	/	/
S=C(NCCc1ccccc1)NN=Cc1ccccc1Cl	/	/	0.693	/	/	/	/	/
CCCCn1nnc(NC(=O)c2ccc(-c3ccccc3[N+](=O)[O-])o2)n1	2.6	-1.0	0.622	13.7	4.2	/	/	/
CC(=NNc1nc2ccccc2o1)c1ncccn1	/	/	/	-16.8	30.3*	28.9*	36.2*	19.9
Cc1[nH]nc(SCC(=O)Nc2ccc(C#N)cc2)c1[N+](=O)[O-]	9.9	7.3	/	-7.8	9.7	/	/	/
CCOC(=O)CCC(=O)O[C@H]1[C@H](O[C@@H]2[C@@H](C)[C@H](O[C@H]3C[C@@](C)(OC)[C@@H](O)[C@H](C)O3)[C@@H](C)C(=O)O[C@H](CC)[C@@](C)(O)[C@H](O)[C@@H](C)C(=O)[C@H](C)C[C@@]2(C)O)O[C@H](C)C[C@@H]1N(C)C	24.9*	22.1*	/	18.6	26.3*	13.7*	15.1	9.3
NCC1OC(OC2C(N)CC(N)C(OC3OC(CO)C(O)C(N)C3O)C2O)C(N)CC1O (stereo not drawn)	/	/	0.677	/	/	/	/	/
C=CCN1C(=O)[C@@H]2Cc3c([nH]c4ccccc34)C(c3cc(OC)c(OC)c(OC)c3)N2C1=S (stereo partly drawn)	-0.9	-2.2	0.69	-5.9	6.0	/	/	/
Cc1cc(NN=C2CCCc3ccccc32)nc2ccccc12	/	/	0.593	/	/	/	/	/
Fc1cccc(/C=N/Nc2nncc3ccccc23)c1	0.3	1.4	/	8.3	3.1	/	/	/
